The record followed here is PubChem BioAssay.

The test system of test [1] is PRMT1 (protein arginine N-methyltransferase 1). Description: small molecules binding arginine methyltransferase PRMT1 – biochemical, small-molecule microarray, 635 nm fluorescence, primary screen (AID 1088).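 Note: binding of Prmt1 protein to compounds spotted on small-molecule microarray slides.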 The following applies: higher = more signal.
A short description of test [2]: growth effects on S. cerevisiae YJM789 – YJM789 clinical isolate, OD600, 24 h, basal, primary screen (AID 1089).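 Note: growth of clinical yeast isolate S. cerevisiae YJM 789 seeded 1000 cells per well; test concentration not given here.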 As to conditions: higher = more signal, called active from +8 up or from −8 down.
The nature of test [3]: S. pombe growth modifiers, basal conditions – strain 972, OD600, 24 h, no modulator, primary screen (AID 1090).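 Note: basal condition with compound alone and no growth modifier present; test concentration not given here.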 The following applies: S. pombe 972 growth, higher = more signal, called active from +8 up or from −8 down.
Test [4] can be described thus: budding yeast growth modifiers under rapamycin – strain BY4716, OD600, 96 h, primary screen (AID 1091). Note: test concentration not given here. The following applies: S. cerevisiae BY4716 + rapamycin, higher = more signal, called active from +8 up or from −8 down.
For test [5], the target named is Torsin-1A-interacting protein 2 (Homo sapiens) (UniProt Q8NFQ8). The experiment in a line: small molecules binding lysate-expressed LULL1 – cell lysate, human LULL1 lysate, 635/667 nm fluorescence, primary screen (AID 1092).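 Note: probe is lysate of COS7 cells overexpressing human LULL1; score merges per-feature 667 nm fluorescence with signal-to-noise.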 The following applies: small-molecule microarray, hLULL1 lysate binding, 635 nm fluorescence; higher = more signal.
Torsin-1A-interacting protein 2 (Homo sapiens), sequence (Q8NFQ8 whole entry, looked up): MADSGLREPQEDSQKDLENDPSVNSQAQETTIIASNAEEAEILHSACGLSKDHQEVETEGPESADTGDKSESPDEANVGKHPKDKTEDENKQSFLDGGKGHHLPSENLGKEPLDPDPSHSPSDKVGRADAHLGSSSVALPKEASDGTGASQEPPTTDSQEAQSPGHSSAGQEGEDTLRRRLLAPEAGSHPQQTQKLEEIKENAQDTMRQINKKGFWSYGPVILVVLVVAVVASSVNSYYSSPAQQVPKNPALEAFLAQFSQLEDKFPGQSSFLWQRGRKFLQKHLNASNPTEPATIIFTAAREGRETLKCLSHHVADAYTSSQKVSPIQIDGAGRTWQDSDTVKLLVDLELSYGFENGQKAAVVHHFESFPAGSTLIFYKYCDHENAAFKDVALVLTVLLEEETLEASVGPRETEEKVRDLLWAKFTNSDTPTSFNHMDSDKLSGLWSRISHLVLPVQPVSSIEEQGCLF
A short description of test [6]: optical density change of DRC41 E. coli – strain DRC41, OD650, 24 h, E. coli filamentation project, primary screen (AID 1093).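 Note: MC1000 strain lacking acrAB efflux and sulA so SOS filamentation is blocked; test concentration not given here.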 As to conditions: E. coli DRC41 growth, higher = more signal, called active from +8 up or from −8 down.
Test [7] is described as follows: probe aLefty2 binding to arrayed compounds – biochemical, biotinylated probe, 635/667 nm fluorescence, primary screen (AID 1094).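 Note: score merges spot fluorescence near 667 nm with spot signal-to-noise ratio.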 The following applies: small-molecule microarray, higher = more signal.
The test system of test [8] is Noggin (protein binding on small-molecule microarray). Description: small molecules binding Noggin protein – biochemical, 635/667 nm fluorescence, primary screen (AID 1095).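 Note: score merges 667 nm feature fluorescence with signal to noise over triplicate slides.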 The following applies: 635 nm fluorescence, higher = more signal.
The target of test [9] is Neurogenic locus notch homolog protein 3 (Homo sapiens) (UniProt Q9UM47). The experiment in a line: small molecules binding NOTCH3 protein – biochemical, 635/667 nm fluorescence, primary screen (AID 1096). The following applies: small-molecule microarray, 635 nm fluorescence, higher = more signal.
Neurogenic locus notch homolog protein 3 (Homo sapiens), sequence (Q9UM47 whole entry, looked up): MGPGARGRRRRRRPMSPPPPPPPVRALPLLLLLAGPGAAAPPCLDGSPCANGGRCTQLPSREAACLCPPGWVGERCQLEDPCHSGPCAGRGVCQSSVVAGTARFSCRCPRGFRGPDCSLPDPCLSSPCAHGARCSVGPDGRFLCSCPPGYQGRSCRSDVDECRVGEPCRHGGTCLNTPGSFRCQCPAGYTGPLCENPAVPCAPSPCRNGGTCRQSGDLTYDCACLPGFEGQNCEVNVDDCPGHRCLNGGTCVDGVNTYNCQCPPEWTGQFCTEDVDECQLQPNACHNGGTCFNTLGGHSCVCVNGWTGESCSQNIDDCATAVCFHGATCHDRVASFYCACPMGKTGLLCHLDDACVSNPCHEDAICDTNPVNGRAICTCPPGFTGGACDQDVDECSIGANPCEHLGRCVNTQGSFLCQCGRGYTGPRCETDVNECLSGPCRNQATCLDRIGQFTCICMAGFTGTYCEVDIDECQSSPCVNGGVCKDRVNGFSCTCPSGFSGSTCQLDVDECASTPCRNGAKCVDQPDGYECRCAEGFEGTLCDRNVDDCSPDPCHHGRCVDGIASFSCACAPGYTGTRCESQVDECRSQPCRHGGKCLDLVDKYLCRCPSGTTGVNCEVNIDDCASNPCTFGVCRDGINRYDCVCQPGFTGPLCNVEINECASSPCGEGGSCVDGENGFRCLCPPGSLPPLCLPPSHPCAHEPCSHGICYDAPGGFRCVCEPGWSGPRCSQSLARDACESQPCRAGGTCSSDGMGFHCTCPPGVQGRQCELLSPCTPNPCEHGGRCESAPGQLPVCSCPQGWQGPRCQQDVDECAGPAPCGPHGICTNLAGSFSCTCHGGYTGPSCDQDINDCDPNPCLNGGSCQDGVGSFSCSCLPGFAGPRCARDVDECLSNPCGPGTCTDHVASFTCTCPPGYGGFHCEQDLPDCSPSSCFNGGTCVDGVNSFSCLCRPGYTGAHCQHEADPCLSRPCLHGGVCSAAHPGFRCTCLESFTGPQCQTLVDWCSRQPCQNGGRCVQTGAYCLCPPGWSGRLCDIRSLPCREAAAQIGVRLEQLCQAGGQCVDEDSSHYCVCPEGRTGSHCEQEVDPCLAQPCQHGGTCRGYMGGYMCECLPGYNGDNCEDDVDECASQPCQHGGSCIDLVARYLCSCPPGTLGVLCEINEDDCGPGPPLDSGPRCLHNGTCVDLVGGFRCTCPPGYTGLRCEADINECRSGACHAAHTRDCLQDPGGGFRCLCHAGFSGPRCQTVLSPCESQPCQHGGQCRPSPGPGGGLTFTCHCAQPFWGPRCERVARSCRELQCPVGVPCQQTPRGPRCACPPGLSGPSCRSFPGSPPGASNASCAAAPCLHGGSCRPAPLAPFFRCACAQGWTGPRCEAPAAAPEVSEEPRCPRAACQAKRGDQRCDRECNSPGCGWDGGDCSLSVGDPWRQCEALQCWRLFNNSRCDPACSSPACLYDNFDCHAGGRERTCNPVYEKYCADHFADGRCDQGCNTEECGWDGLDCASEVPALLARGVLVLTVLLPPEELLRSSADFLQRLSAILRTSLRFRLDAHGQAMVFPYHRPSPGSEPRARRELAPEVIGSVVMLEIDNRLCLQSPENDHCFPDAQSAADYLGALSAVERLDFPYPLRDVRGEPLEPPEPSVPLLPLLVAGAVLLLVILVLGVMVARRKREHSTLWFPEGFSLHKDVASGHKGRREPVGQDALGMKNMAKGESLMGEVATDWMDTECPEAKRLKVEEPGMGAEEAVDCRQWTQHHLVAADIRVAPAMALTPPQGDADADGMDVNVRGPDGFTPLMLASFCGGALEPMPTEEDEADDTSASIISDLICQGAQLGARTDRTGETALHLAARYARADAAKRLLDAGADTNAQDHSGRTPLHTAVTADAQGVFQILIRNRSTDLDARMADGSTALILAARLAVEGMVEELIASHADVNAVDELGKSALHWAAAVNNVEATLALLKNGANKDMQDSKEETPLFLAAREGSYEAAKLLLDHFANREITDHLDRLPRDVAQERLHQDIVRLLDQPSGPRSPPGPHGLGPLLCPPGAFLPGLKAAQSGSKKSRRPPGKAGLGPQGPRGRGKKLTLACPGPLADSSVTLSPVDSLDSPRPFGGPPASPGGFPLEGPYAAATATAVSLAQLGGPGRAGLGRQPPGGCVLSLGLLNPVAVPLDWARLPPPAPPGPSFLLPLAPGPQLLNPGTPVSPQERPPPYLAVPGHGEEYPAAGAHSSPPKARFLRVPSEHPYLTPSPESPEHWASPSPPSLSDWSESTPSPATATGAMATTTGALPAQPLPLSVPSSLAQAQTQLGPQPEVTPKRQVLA
A short description of test [10]: probe aEGFR binding to arrayed compounds – biochemical, biotinylated probe, 635/667 nm fluorescence, primary screen (AID 1097).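 Note: probe is a biotinylated anti-EGFR antibody binding compounds printed on slides; score combines fluorescence near 667 nm and signal to noise of each spot.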 As to conditions: small-molecule microarray, higher = more signal.
The subject of test [11] is Plasmodium falciparum Sir2 (PF13_0152, Sir2A). The experiment in a line: Plasmodium falciparum Sir2A binding compounds – biochemical, small-molecule microarray, 635 nm fluorescence, primary screen (AID 1098).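 Note: score merges spot fluorescence intensity with its signal-to-noise ratio.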 As to conditions: fluorescence 635 nm, higher = more signal.
Test [12] can be described thus: probe aDKK1 binding to arrayed compounds – biochemical, biotinylated probe, 635/667 nm fluorescence, primary screen (AID 1099).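 Note: score merges 667nm spot fluorescence with signal to noise across triplicate slides; reference of the scale not given here.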 As to conditions: small-molecule microarray, higher = more signal.
The nature of test [13]: probe aCHRDL2 binding to arrayed compounds – biochemical, biotinylated probe, 635/667 nm fluorescence, primary screen (AID 1100). As to conditions: small-molecule microarray, higher = more signal.
Test [14] is described as follows: change in splice reporter luminescence, either direction, cell-based, HEK293, spliceosome inhibition project, primary screen (AID 1101).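 Note: HEK293 cells carrying a splicing-competent luciferase reporter gene; test concentration not given here.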 As to conditions: HEK293 splicing luciferase reporter, 24 h, higher = more signal, called active from +8 up or from −8 down.
Test [15] concerns the target Fibroblast growth factor 10 (Homo sapiens) (UniProt O15520). The experiment in a line: compounds binding fibroblast growth factor 10 – biochemical, small-molecule microarray, 635 nm fluorescence, primary screen (AID 1102). As to conditions: FGF10 binding, fluorescence 635 nm, higher = more signal.
Test [16] relates to glycogen synthase kinase-3 (GSK3A per assay name; protocol says GSK3B). Description: compounds binding glycogen synthase kinase-3 – biochemical, small-molecule microarray, 635 nm fluorescence, GSK3A, primary screen (AID 1103). Note: the record names both GSK3A and GSK3B. As to conditions: fluorescence 635 nm, higher = more signal.
Test [17] concerns the target Epidermal growth factor receptor (Homo sapiens) (UniProt P00533). Description: compounds binding epidermal growth factor receptor – biochemical, small-molecule microarray, 635 nm fluorescence, primary screen (AID 1104).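 Note: score merges 667 nm emission intensity with spot signal to noise over triplicate slides.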 The following applies: EGFR binding, higher = more signal.
The target in test [18] is Follistatin-related protein 3 (Homo sapiens) (UniProt O95633). Description: compounds binding follistatin-related protein 3 – biochemical, small-molecule microarray, 635 nm fluorescence, primary screen (AID 1105).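 Note: score merges emission near 667 nm and signal to noise per printed spot across three slides.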 The following applies: FSTL3 binding, higher = more signal.
Follistatin-related protein 3 (Homo sapiens), sequence (O95633 whole entry, looked up): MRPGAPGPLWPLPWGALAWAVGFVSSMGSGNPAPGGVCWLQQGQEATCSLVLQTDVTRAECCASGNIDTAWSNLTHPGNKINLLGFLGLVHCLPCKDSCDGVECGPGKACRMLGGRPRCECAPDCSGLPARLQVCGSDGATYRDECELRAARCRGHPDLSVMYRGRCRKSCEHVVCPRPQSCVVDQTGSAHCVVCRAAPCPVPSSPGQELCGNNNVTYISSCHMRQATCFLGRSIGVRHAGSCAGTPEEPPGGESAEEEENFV
In test [19] the target is Dickkopf-related protein 1 (Homo sapiens) (UniProt O94907). Description: small molecules binding DKK1 protein – biochemical, small-molecule microarray, 635 nm fluorescence scan, primary screen (AID 1106).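 Note: score merges emission near 667 nm with signal to noise over three replicate slides.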 The following applies: higher = more signal.
Dickkopf-related protein 1 (Homo sapiens), sequence (O94907 whole entry, looked up): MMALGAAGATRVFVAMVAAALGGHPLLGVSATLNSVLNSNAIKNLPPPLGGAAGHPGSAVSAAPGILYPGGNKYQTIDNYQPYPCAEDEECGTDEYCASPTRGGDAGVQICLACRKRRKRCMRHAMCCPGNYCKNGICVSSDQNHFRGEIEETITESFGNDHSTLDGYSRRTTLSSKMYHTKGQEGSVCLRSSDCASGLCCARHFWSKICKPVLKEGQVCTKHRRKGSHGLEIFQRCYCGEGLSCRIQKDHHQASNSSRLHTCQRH
In test [20] the test system is Inhibin beta A chain (activin A). The experiment in a line: small molecules binding activin A – biochemical, small-molecule microarray, 635 nm fluorescence scan, primary screen (AID 1107).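 Note: mouse activin A protein probed at 4.33 µg/mL on printed slides; score merges bound-protein fluorescence near 667 nm with spot signal-to-noise.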 The following applies: INHBA, higher = more signal.

Calls of active or inactive are those of the source.

Fibroblast growth factor 10 (Homo sapiens), sequence (O15520 whole entry, looked up): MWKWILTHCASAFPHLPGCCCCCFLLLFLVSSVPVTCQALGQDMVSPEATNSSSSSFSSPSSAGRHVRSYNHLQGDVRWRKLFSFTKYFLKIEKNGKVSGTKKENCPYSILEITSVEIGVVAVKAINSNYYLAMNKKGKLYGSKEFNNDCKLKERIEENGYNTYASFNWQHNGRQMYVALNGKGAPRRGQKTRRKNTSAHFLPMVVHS
Epidermal growth factor receptor (Homo sapiens), sequence (P00533 whole entry, looked up): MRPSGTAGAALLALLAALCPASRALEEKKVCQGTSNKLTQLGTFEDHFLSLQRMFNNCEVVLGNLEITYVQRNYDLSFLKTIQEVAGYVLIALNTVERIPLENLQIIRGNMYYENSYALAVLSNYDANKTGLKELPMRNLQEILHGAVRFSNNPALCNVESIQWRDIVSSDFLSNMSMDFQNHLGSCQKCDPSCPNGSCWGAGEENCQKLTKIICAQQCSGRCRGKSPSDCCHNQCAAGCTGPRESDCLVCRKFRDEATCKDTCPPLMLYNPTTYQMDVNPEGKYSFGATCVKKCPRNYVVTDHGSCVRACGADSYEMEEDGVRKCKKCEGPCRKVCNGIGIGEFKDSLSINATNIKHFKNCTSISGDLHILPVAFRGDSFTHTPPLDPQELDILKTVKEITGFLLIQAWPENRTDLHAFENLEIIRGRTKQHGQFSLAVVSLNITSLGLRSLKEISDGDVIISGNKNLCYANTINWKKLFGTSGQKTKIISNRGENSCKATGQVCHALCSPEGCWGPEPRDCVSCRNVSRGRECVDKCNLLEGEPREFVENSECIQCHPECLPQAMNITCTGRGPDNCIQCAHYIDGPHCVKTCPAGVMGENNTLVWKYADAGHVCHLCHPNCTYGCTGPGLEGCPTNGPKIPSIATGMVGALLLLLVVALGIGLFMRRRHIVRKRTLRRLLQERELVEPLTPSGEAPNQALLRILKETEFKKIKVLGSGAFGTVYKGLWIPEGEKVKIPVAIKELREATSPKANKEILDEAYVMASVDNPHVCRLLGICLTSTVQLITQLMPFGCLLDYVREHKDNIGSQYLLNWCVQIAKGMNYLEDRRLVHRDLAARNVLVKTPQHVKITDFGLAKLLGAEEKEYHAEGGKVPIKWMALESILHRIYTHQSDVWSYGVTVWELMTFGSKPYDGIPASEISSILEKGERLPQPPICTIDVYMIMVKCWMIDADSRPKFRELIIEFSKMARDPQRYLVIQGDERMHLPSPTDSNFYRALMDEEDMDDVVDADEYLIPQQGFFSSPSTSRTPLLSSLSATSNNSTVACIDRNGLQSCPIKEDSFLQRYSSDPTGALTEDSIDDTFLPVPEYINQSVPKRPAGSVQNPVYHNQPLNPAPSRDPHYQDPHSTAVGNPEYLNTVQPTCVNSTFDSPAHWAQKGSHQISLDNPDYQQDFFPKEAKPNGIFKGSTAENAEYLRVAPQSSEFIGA

`C[C@@H]1CC[C@H]2C(=O)O[C@@H](COc3ccc(C(C)(C)C)cc3)CN2[C@H]1c1ccc(Br)cc1`: the composite z-score in test [1] is 0.76; in [5], 0.456; in test [7], -0.159; in test [8] it was 0.307; in [9], -0.288; in test [10], -0.0326. Besides, the composite z-score is 0.418 in [11]; -0.251 in test [12]; -0.427 in test [13]; 0.0543 in test [15]; 0.158 in test [16]; -0.0032 in test [17]. Moreover, the composite z-score in [18] came to 0.0224; in test [19] it was 0.191; in [20], 0.0996. Further, the z-score in [2] was 0.267 (inactive); in [3] it was -0.0416 (inactive); in [4] it was -0.264 (inactive); in [6] it was 0.113 (inactive); in test [14], 0.0739 (inactive).
Turning to `Cc1ccc(S(=O)(=O)N[C@@H]2COC(=O)CC=C[C@@H](C)[C@H](NS(=O)(=O)c3ccc(C)cc3)COC(=O)[C@H](C)NC(=O)CC=C[C@H]2C)cc1`, the composite z-score in test [1] is -0.287; in test [5], -0.865; in test [7] it was -0.291; in [8], 0.354; in test [9], -0.632; in [10], -0.16. For the same compound, the composite z-score was -0.267 in test [11]; -0.472 in test [12]; -0.684 in [13]; -0.0861 in test [15]; -0.0951 in test [16]; 0.0994 in [17]. The composite z-score in test [18] worked out at 0.129; in test [19], 0.123; in test [20], 1.27. The z-score in test [2] is -0.0073 (inactive); in [3], 0.13 (inactive); in test [4], 0.147 (inactive); in test [6], 0.715 (inactive); in test [14] it was -0.294 (inactive).
`CCc1cc2c(nc1CC)CCN(CCC(C)=NOC(C)CN1CCCCc3nc(C)c(C)cc31)C2` (stereo not given): the composite z-score in test [1] worked out at 1.49; in test [5] it was 2.42; in test [7] it was 0.0809; in test [8], 0.932; in test [9] it was 1.08; in test [10], 0.142. The composite z-score is 0.526 in test [11]; -0.0521 in test [12]; -0.215 in test [13]; 0.628 in [15]; 1.25 in [16]; 0.81 in test [17]. The composite z-score came out at 1.19 in [18], 0.841 in [19] and 1.31 in [20]. Besides, the z-score in [2] is -0.379 (inactive); in test [3] it was -16.2 (active); in test [4], -0.755 (inactive); in [6], 0.546 (inactive); in [14], -0.242 (inactive).
Take `COC(=O)[C@H](C)NC(=O)CCC1CC(OC(=O)NCCc2ccc(F)cc2)CC2(CCCC(COC(=O)NCc3ccccc3)O2)O1` (stereo not given in full): the composite z-score is 1.53 in [1]; 1.92 in [5]; -0.0898 in test [7]; 0.55 in [8]; 1.1 in test [9]; -0.0314 in [10]. In addition, the composite z-score in test [11] was 0.768; in test [12] it was -0.128; in test [13], -0.37; in test [15], 0.834; in [16], 1.28; in test [17], 0.462. Moreover, the composite z-score is 1.29 in test [18], 0.477 in [19] and 0.0384 in test [20]. The z-score is 0.59 (inactive) in [2]; 1.04 (inactive) in test [3]; 0.932 (inactive) in test [4]; -0.755 (inactive) in [6]; -0.114 (inactive) in [14].
For the compound `COc1ccc(OC[C@@H]2CC3[C@@H](c4ccc(Br)cc4)[C@H](C)CC[C@H]3C(=O)O2)cc1` (stereo not given in full), the composite z-score is 0.112 in test [1]; 0.82 in [5]; -0.158 in test [7]; 0.991 in test [8]; 0.509 in test [9]; -0.159 in test [10]. Besides, the composite z-score was 0.353 in [11]; -0.436 in [12]; -0.727 in test [13]; 0.638 in test [15]; -0.274 in [16]; 0.885 in test [17]. Further, the figures for the composite z-score in test [18], in [19] and in test [20] were 0.354, 0.827 and 0.483, respectively. Moreover, the z-score in test [2] is -0.251 (inactive); in test [3], -2.64 (inactive); in [4], 0.0176 (inactive); in [6], -0.145 (inactive); in test [14], -0.823 (inactive).
Consider `CC(CCN1CCCc2nc(C)c(C)cc21)=NO[C@H](C)c1cn([C@@H]2COC[C@H]2O)nn1`, for which the composite z-score in test [1] amounted to 1.16; in test [5], 0.788; in test [7], 0.13; in test [8] it was 0.566; in test [9], 0.676; in test [10], 0.187. For the same compound, the composite z-score is 0.389 in [11]; -0.156 in [12]; -0.519 in test [13]; 0.667 in test [15]; 1.11 in test [16]; 1.06 in test [17]. Moreover, the results for the composite z-score in [18], in test [19] and in test [20] were 0.884, 0.902 and 1.26, respectively. Also, the z-score in test [2] was 1.17 (inactive); in test [3], 1.12 (inactive); in [4] it was 0.468 (inactive); in test [6], 1.24 (inactive); in test [14] it was 0.169 (inactive).
On to `C=CC[C@@H]1C=C[C@H](ON=C[C@@H](NS(=O)(=O)c2ccc(C)cc2)[C@H](C)C=CCC(=O)OC)[C@@H](CO)O1`, for which the composite z-score in test [1] is -0.248; in [5] it was 0.324; in [7] it was -0.11; in [8] it was 0.659; in test [9], -0.531; in test [10], -0.0715. Further, the composite z-score in [11] was 0.296; in [12], -0.353; in [13], -0.642; in test [15] it was 0.0083; in [16], -0.0166; in test [17], 0.516. Moreover, the composite z-score turned out to be 0.566 in test [18], 0.619 in test [19] and 1.15 in [20]. Also, the z-score in test [2] is -0.605 (inactive); in test [3] it was 0.757 (inactive); in [4], -0.0333 (inactive); in test [6], 0.354 (inactive); in test [14], 0.463 (inactive).
With `COC(=O)CC=C[C@@H](C)[C@@H](C=NOC[C@@H](C)[C@H](OCc1ccccc1)C(C)C)NS(=O)(=O)c1ccc(C)cc1`, the composite z-score in [1] was 0.123; in test [5], 0.0335; in test [7], -0.27; in test [8], 0.452; in [9] it was -1.44; in test [10], -0.142. The composite z-score in test [11] was -0.196; in [12] it was -0.439; in test [13], -0.75; in [15] it was -0.714; in [16] it was -1.15; in test [17] it was -0.0573. Besides, the composite z-score in test [18] was -0.888; in test [19] it was 0.0424; in test [20] it was 0.168. Also, the z-score in [2] is -0.161 (inactive); in [3], 1.53 (inactive); in test [4] it was 0.227 (inactive); in test [6] it was -1.42 (inactive); in test [14], -0.21 (inactive).
Turning to `C#CCCCON=C1[C@H]2CCn3c(=O)n([C@@H](CC)c4ccccc4)c(=O)n3[C@H]2[C@H](O)[C@@H]2O[C@H]12`, the composite z-score was -0.142 in [1]; 0.883 in test [5]; -0.114 in test [7]; 1.05 in test [8]; 0.226 in test [9]; -0.042 in [10]. The composite z-score in test [11] was 1.1; in [12], -0.175; in test [13], -0.317; in test [15], 0.581; in test [16], -0.51; in test [17], 0.179. The values for the composite z-score in test [18], in [19] and in [20] were 0.34, 0.209 and 0.228, respectively. The z-score in [2] was -0.455 (inactive); in [3], -1.1 (inactive); in [4], -0.533 (inactive); in test [6] it was -0.647 (inactive); in test [14] it was 6.03 (inactive).
